# Data published in PubChem BioAssay (NCATS).
# Results filed as inconclusive are left out. Where a call stands in place of a potency, no number is given. Activity calls are given as the source filed them. The call rests on the fitted dose curve; in most records, active means well fitted activation curve with a large enough effect; inconclusive means small, poorly fitted or top-dose-only effect; inactive means no such curve, though single readings can be large or run the other way.
# Target: Nuclear receptor subfamily 1 group I member 3 (Homo sapiens) (UniProt Q14994)
# Sequence (Q14994 whole entry, looked up): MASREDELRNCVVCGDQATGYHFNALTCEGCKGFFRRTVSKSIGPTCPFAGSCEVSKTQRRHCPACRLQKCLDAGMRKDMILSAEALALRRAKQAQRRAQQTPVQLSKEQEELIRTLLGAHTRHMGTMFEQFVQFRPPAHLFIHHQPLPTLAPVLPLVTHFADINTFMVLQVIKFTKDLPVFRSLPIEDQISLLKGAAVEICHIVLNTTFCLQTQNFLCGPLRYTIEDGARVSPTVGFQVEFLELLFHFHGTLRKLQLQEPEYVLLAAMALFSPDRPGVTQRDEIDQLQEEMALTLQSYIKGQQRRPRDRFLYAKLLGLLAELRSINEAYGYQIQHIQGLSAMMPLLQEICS
# Test: qHTS for Constitutive Androstane Receptor (CAR) Agonist screened against the NCATS CANVASS Library (AID 1347373);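 further: every well also contained 1.5 µM PK11195 alongside the test compound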
# Details: HepG2-hCAR-CYP2B6 luciferase reporter, ONE-Glo luminescence; series mostly up to 46.1 µM
# From the text: Natural products and their derivatives continue to be wellsprings of nascent therapeutic potential. However, many laboratories have limited resources for biological evaluation, leaving their previously isolated or synthesized compounds largely or completely untested. To address this issue, the Canvass library of natural products was assembled (https://tripod.nih.gov/canvass), in collaboration with academic and industry researchers, for quantitative high-throughput screening (qHTS) across a diverse set of cell-based and biochemical assays. The pure (>85% purity by liquid chromatography/mass spectrometry [LC/MS]) Canvass library of 346 natural products were submitted by 45 academic laboratories and companies around the world. We collected pure natural products to circumvent deconvolution and structure elucidation due to time and resource limitations. The library was formatted into 1536-well plates and evaluated in 50 qHTS (in an 11-pnt concentration series) bioassays with broad scope of disease-relevant mechanisms. The resulting data set from 50 different assays was then systematically analyzed to identify overall trends and specific natural products with interesting biological activities. Reported herein are the results of each individual qHTS and their corresponding assay protocol. The constitutive androstane receptor (CAR) is a nuclear receptor which regulates multiple drug metabolizing enzymes (DMEs) and transporters. Activating CAR will generally increase the transcription and subsequent translation of CYP2B6 and CYP3A4. These two DMEs represent about 50% of the drug metabolizing potential in the body. […] Recently, there have also been studies performed indicating CARs role in energy metabolism and cancer therapy. Therefore, inducing or inhibiting CAR's activity could have a potential effect on diabetes and/or cancer. National Center for Advancing Translational Sciences (NCATS), Rockville, MD National Institute of Health (NIH), Bethesda, Maryland
# Material: A double-stable (hCAR and CYP2B6-2.2kb) transfected cell line, derived from human hepatoma (HepG2) cells, was utilized for the duration of the quantitative high-throughput screens. The HepG2-CYP2B6-hCAR cells suspended in DMEM culture medium supplemented with 10% FBS, 5 ug/mL blasticidin, 0.5 mg/mL geneticin, 100 U/mL penicillin and 100 ug/mL streptomycin. CAR Agonist assay protocol: 1. In a 1536 well, tissue culture treated white solid bottom plates (Greiner Bio-One North America), 4 uL of engineered HepG2-hCAR-CYP2B6 cell solution (final concentration 2500 cells / well) was dispensed using the Multidrop Combi dispenser (Thermo Fisher Scientific). 2. The assay plates were incubated for 4hr at 37C, 5% CO2 to allow the cells to acclimate and attach. 3. Compounds were pin transferred (~23 nL volume) to the assay plates via Wako Pin-tool (Wako Automation, Richmond VA) equipped with a 1536 pin head. The compounds were transferred to columns 5-48 resulting in a final concentration ranging from 0.6nM to 92uM. 4. One uL of PK11195, was added using a Flying Reagent Dispenser to generate a final concentration of 1.5uM PK11195 inside each well. 5. The assay plates were incubated at 37C, 5% CO2 for 24hr. 6. To measure cell viability, 1 uL of CellTiter-Fluor (Promega) reagent was then added to the assay plates (column 1-48, rows 1-32). The assay plates were incubated for 1hr at 37C, 5% CO2. 7. A first readout of fluorescence signal was acquired via the ViewLux (PerkinElmer) plate reader using a FITC dichroic mirror, excitation 405/10 nm filter, and emission 540/25 nm filter; and using 65 light energy, 1 second exposure, and 2x binning settings. 8. To measure CAR activation, 4 uL of ONE-Glo reagent (Promega) was added to the assay plates (column 1-48, rows 1-32). The assay plates were further incubated at room temperature for 30 min. 9. A second readout of luminescence signal was acquired via the ViewLux plate reader using a clear emission filter, 10 second exposure, 2x binning settings. […]
# Potency means the concentration at half of the fitted maximal effect.
row,SMILES,Potency
1,O=C1CC(c2ccc(O)cc2)Oc2ccccc21 (stereo not given),23.4 µM (active)
2,CCC(=O)CCCCC[C@@H]1NC(=O)[C@H]2CCCCN2C(=O)[C@H](C(C)C)NC(=O)[C@H](Cc2cn(OC)c3ccccc23)NC1=O,inactive
3,C/C(=C\[C@H](C)C(=O)C[C@H](O)CC1CC(=O)NC(=O)C1)[C@@H]1OC(=O)CCCC/C=C/C[C@@H](O)[C@@H]1C,inactive
4,C[C@@]12CCC[C@@](C)(C(=O)O)[C@H]1CC[C@@]13C[C@@H](CC[C@H]12)[C@](C)(O)C3,inactive
5,C/C1=C/[C@@H](C)[C@H](O)[C@@H](O)/C=C/CC/C=C/C(=O)O[C@@H]1[C@H](C)C(=O)CCCC1CC(=O)NC(=O)C1,inactive
6,C=C1C[C@H]2O[C@@H]3[C@@H]4[C@H](CC[C@@](C)(O)[C@@H]42)[C@H](C)COC3(C)[C@@H](OC(=O)CCCCCCC)C[C@H]1O (stereo not given in full),inactive
7,COc1cc2ccc(=O)oc2c(O)c1O[C@@H]1O[C@H](CO)[C@@H](O)[C@H](O)[C@H]1O,inactive
8,COc1ccc([C@@H]2c3cc4c(cc3C(=O)[C@H](C)C2C)OCO4)cc1OC (stereo not given in full),inactive
9,CO[C@@H]1[C@H](O)[C@@H](C)O[C@@H](OC[C@@H]2C(C)OC(=O)/C=C/[C@H](C)C(O[C@@H]3O[C@H](C)CC4(OC(=O)O[C@@H]4C)C3O)[C@@H](C)CC(C)C(=O)/C=C/[C@H]3OC23)[C@@H]1OC (stereo not given in full),inactive
10,CCC(C)=C1OC(=O)[C@H](C)[C@H](O)[C@H](Cc2cccnc2)NC(=O)C(NC(=O)c2ncccc2O)C(C)OC1=O (stereo not given in full),inactive
11,C[C@@]12CCC[C@@](C)(C(=O)O)[C@H]1C[C@@H](O)[C@@]13C[C@@H](CC[C@@H]21)[C@](C)(O)C3,inactive
12,CC(=O)c1c(C)cc2c(c1O)C(=O)c1c(O)cc(O)cc1C2=O,inactive
13,O=C1CC(c2ccc(O)cc2)Oc2cc(O)ccc21 (stereo not given),inactive
14,C=C(C)C(=O)O[C@H]1C[C@@]2(C)OC(=CC2=O)/C(C)=C\[C@H]2OC(=O)C(=C)[C@H]12,inactive
15,CCC(=O)N[C@@H](C[C@H](C)C(Cl)(Cl)Cl)C(=O)N1C(=O)C=C(OC)[C@@H]1CC(C)C,inactive
16,CC[C@@H](c1cc(OC)c(OC)cc1OC)[C@H](C)[C@@H](/C(C)=C/c1cc(OC)c(OC)cc1OC)c1cc(OC)c(OC)cc1OC,inactive
17,C/C=C1/C2=CCCN3C(=O)O[C@H]([C@H]1O)[C@H]23,inactive
18,O=C1OC(CCO)c2cccc(O)c21 (stereo not given),inactive
19,CC(C)=CC[C@H]1C[C@@]2(CC=C(C)C)C(=O)[C@](CC=C(C)C)(C(=O)C(C(=O)c3ccccc3)=C2O)C1(C)C,inactive
20,C=C1C[C@H]2O[C@@H]3[C@@H]4[C@H](CC[C@@](C)(O)[C@@H]42)[C@H](C)COC3(C)[C@@H](OC(=O)CCCCCCC)CC1=O (stereo not given in full),inactive

row,SMILES,Potency
1,COc1cc([C@@H]2c3cc4c(cc3C[C@@]3(O[C@@H]5O[C@H](CO)[C@@H](O)[C@H](O)[C@H]5O)COC(=O)[C@H]23)OCO4)cc(OC)c1OC,inactive
2,CCCc1c2c([nH]c(=O)c1C)C(=O)c1[nH]c(=O)c(C)c(CCC)c1C2=O,inactive
3,CN1CC[C@]2(c3cccc4c3N[C@H]3N(C)CC[C@@]43[C@]34CCN(C)[C@H]3Nc3ccccc34)c3ccccc3N[C@H]12,inactive
4,CO[C@H]1[C@@H](OC(=O)/C(C)=C\[C@@H]2O[C@@H]2[C@H]2O[C@H]2C)[C@H](O)[C@H](OCC23C[C@@H]4[C@H](C)CC[C@H]4C4(C=O)CC2C=C(C(C)C)C34C(=O)O)O[C@@H]1C (stereo not given in full),inactive
5,C=C1CCC2C(C)(C(=O)O)CCC(CC/C(C)=C/C(=O)NC(CCC(N)=O)C(=O)O)[C@@]2(C)C1 (stereo not given in full),inactive
6,COC1C(C)OC(OCC23C[C@@H]4[C@H](C)CC[C@H]4C4(C=O)CC2C=C(C(C)C)C34C(=O)O)[C@@H](O)[C@H]1O (stereo not given in full),inactive
7,CC1(C)CC[C@]2(CO)CC[C@]3(C)C(=CCC4[C@@]5(C)CC[C@H](O)C(C)(C)C5CC[C@]43C)C2C1 (stereo not given in full),inactive
8,C[C@@]1(CCC(=O)Nc2c(O)ccc(C(=O)O)c2O)C(=O)C=C[C@]23C[C@H]4C[C@H](O[C@@]4(C)C2)C31 (stereo not given in full),inactive
9,COc1ccc([C@@H]2c3cc4c(cc3C[C@H](C)C2C)OCO4)cc1OC (stereo not given in full),inactive
10,CCC(=O)N[C@@H](C[C@H](C)C(Cl)(Cl)Cl)C(=O)N1C(=O)C=C(OC)[C@@H]1C[C@H](C)CCl,inactive
11,C/C=C/c1cc2c(c(=O)o1)C(=O)[C@@H](O)[C@H](C)O2,inactive
12,O=C(OC[C@H]1O[C@@H](OC(=O)c2cc(O)c(O)c(O)c2)[C@H](OC(=O)c2cc(O)c(O)c(O)c2)[C@@H](OC(=O)c2cc(O)c(O)c(O)c2)[C@@H]1OC(=O)c1cc(O)c(O)c(O)c1)c1cc(O)c(O)c(O)c1,inactive
13,CN1CC[C@]23c4ccccc4N[C@H]1[C@]21CCN(C)[C@H]3Nc2ccccc21,inactive
14,CC[C@@H]1C[C@@]2(CC)OC(=O)[C@@]3(CC)[C@H](CC)[C@@H]1[C@@H]23,inactive
15,C=C1C[C@]23C=CC(=O)[C@@](C)(CCCC(C)C(=O)N[C@@H](CO)C(=O)O)[C@@H]2C[C@@H]1CC3 (stereo not given in full),inactive
16,CN1C(=O)C(=O)N2C(=C[C@]3(c4c[nH]c5ccccc45)c4ccccc4N[C@H]23)C1=O,inactive
17,C/C(=C\[C@H](C)C(=O)/C=C/CC1CC(=O)NC(=O)C1)[C@@H]1OC(=O)CCCC/C=C/[C@H](O)[C@@H](O)[C@@H]1C,inactive
18,O=c1cc(-c2ccc(O)cc2)oc2cc(O)c([C@@H]3OC(CO)[C@H](O)[C@@H](O)[C@H]3O)c(O)c12 (stereo not given in full),inactive
19,COc1cc(/C=C/C(=O)OC[C@@H](Cc2ccc(O)c(OC)c2)[C@@H](COC(=O)/C=C/c2ccc(O)c(OC)c2)Cc2ccc(O)c(OC)c2)ccc1O,inactive
20,C[C@H](c1cnc(N)[nH]1)c1ccc(O)c2[nH]cc(-c3cnc(-c4c[nH]c5ccccc45)c(=O)[nH]3)c12,inactive
